Compounds without any hit were thinned out: in the full panel of roughly 83,000, 20% have a hit.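 Plates (96-well) were seeded with cells, treated with compound at one concentration, and incubated for 48 hours before percent growth was determined.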 A number with no mark means an inactive call. Active and inactive are the calls of the source. The calls were made as follows: active = growth percent below 10; inactive = the rest.
What was measured:
Test in all cases: NCI-60 one-dose screen, 48 h (100 = growth as untreated, 0 = no growth, -100 = all killed)
Conditions in all cases: 10 µM unless noted
SR leukemia = tested on: SR leukemia
RPMI-8226 leukemia = tested on: RPMI-8226 leukemia
OVCAR-8 ovarian = tested on: OVCAR-8 ovarian
OVCAR-5 ovarian = tested on: OVCAR-5 ovarian
OVCAR-4 ovarian = tested on: OVCAR-4 ovarian
SK-OV-3 ovarian = tested on: SK-OV-3 ovarian
IGROV1 ovarian = tested on: IGROV1 ovarian
OVCAR-3 ovarian = tested on: OVCAR-3 ovarian
NCI/ADR-RES ovarian = tested on: NCI/ADR-RES ovarian
T-47D breast = tested on: T-47D breast
BT-549 breast = tested on: BT-549 breast
MDA-MB-435 melanoma = tested on: MDA-MB-435 melanoma
SW-620 colon = tested on: SW-620 colon
MCF7 breast = tested on: MCF7 breast
HCT-116 colon = tested on: HCT-116 colon
HCC-2998 colon = tested on: HCC-2998 colon
KM12 colon = tested on: KM12 colon
HS 578T breast = tested on: HS 578T breast

| SMILES | growth (SR leukemia) | growth (RPMI-8226 leukemia) | growth (OVCAR-8 ovarian) | growth (OVCAR-5 ovarian) | growth (OVCAR-4 ovarian) | growth (SK-OV-3 ovarian) | growth (IGROV1 ovarian) | growth (OVCAR-3 ovarian) | growth (NCI/ADR-RES ovarian) | growth (T-47D breast) | growth (BT-549 breast) | growth (MDA-MB-435 melanoma) | growth (SW-620 colon) | growth (MCF7 breast) | growth (HCT-116 colon) | growth (HCC-2998 colon) | growth (KM12 colon) | growth (HS 578T breast) [%] |
| --- | --- | --- | --- | --- | --- | --- | --- | --- | --- | --- | --- | --- | --- | --- | --- | --- | --- | --- |
| COc1ccc2c(c1)C(=Nc1cc(OC)c(OC)c(OC)c1)C(=O)N2 | 75.4% | 65.9% | 105% | 99.5% | 111% | 97.4% | 94.1% | 72.4% | 103% | 98.7% | 99% | 118% | 102% | 105% | 51% | 125% | 105% |  |
| COc1ccc(C2=NN(C(C)=O)C(c3cccc(Nc4ccnc5cc(Cl)ccc45)c3)C2)cc1 (stereo unspecified) | -8.23% (active) | 41% | 50% | 87.2% | 42% | 52.9% | 65.7% | 59.3% | 43.6% | 37.5% | 50.4% | 41.4% | 74.4% | 37.4% | 44.3% | 83.1% | 54.1% |  |
| COc1ccc(NC(=O)c2ccccc2-c2ccccc2)c(C(N)=O)c1 | 8.17% (active) | 38.2% | 58.8% | 88.3% | 49.5% | 32.3% | 52.1% | -22.4% (active) | 26.9% | 34% |  | -22.6% (active) | 24.7% | 25.5% | 27% | 76.7% | 19.2% | 38.9 |
| O=c1sc2ncnc3ncn1c32 | 33.2% | 25.6% | 78.3% | 65.3% | 48.7% | 22.8% | 96% | 17.6% | 70.1% | 34.5% |  | 29.5% | 73.1% | 22.4% | 50.9% | 79.5% | 70% | 72.7 |
| COc1cc(/C=C2\CN(C)CC3=C2Nc2nc(SC)[nH]c(=O)c2C3c2cc(OC)c(OC)c(OC)c2)cc(OC)c1OC (stereo unspecified) | -2.83% (active) | 8.36% (active) | 1.09% (active) | 101% | 75.9% | 87.9% | 30.8% | 15.7% | -7.05% (active) | 85.4% |  | 2.77% (active) | 11.7% | 33.5% | -46.3% (active) | 49.9% | 37.2% | 36.3 |
| CCCCc1n(Cc2ccc3ccccc3c2)cc[n+]1Cc1ccc2ccccc2c1 | -44.1% (active) | -39.9% (active) | -35.8% (active) | 8.66% (active) | 9.46% (active) | -3.39% (active) | -57.9% (active) | -80.1% (active) | 87.9% | -1.14% (active) | -76.4% (active) | -77.5% (active) | 1.48% (active) | -42.3% (active) | -97.2% (active) | -5.21% (active) | -82.5% (active) |  |
| COc1cccc(-c2nc3cc(NC(=O)c4ccc(Cl)c(C#N)c4)ccc3o2)c1 | 38.2% | -2.38% (active) | -54.6% (active) | 73.3% | -90.4% (active) | 15.6% | 72.4% | -30.6% (active) | 3.74% (active) | -20.4% (active) |  | -73.3% (active) | 46.9% | 8% (active) | -92.2% (active) | 29.6% | -51.8% (active) | 39.1 |
| Clc1ccc(C2=NN(c3ccc(Cl)cc3)C(c3cccc(Nc4ccnc5cc(Cl)ccc45)c3)C2)cc1 (stereo unspecified) | 77% | 71.7% | 80.4% | 93.5% | 73% | 60.7% | 75.4% | 85.8% | 74.1% | 79.8% | 68.4% | 99.2% | 90% | 81.9% | 55% | 94% | 85.2% |  |
| NS(=O)(=O)c1ccc(-n2nc(-c3ccc(Br)cc3)ccc2=O)cc1 | 21.1% [100 µM] | 85.7% [100 µM] | 88.2% [100 µM] | 94.7% [100 µM] | 89.4% [100 µM] | 25% [100 µM] | 50.2% [100 µM] | 70.9% [100 µM] | 57% [100 µM] | 77% [100 µM] | 38.6% [100 µM] | 0.0656% [100 µM] (active) | 63% [100 µM] | 74.8% [100 µM] | 34.8% [100 µM] | 91.9% [100 µM] | 49.6% [100 µM] |  |
| COc1ccc(NS(=O)(=O)N2CCCCC2)cc1 | 95.3% | 102% | 105% | 117% | 125% | 99.6% | 110% | 107% | 116% | 95.3% |  | 116% | 98% | 108% | 103% |  | 110% | 108 |
| COc1ccc(C2=NN(C=O)C(c3cccc(Nc4ccnc5cc(Cl)ccc45)c3)C2)cc1 (stereo unspecified) | 12.6% | 23.2% | 17% | 51.5% | 40.1% | 20.6% | 44.1% | 13.8% | 10.8% | 25.1% | 1.59% (active) | 11.7% | 24.8% | 15.7% | 12% | 57.8% | 27.4% |  |
| COc1cc(C2=NN(C=O)C(c3cccc(Nc4ccnc5cc(Cl)ccc45)c3)C2)cc(OC)c1OC (stereo unspecified) | 9.32% (active) | 53.7% | 70% | 94.2% | 69.3% | 80.5% | 102% | 85.2% | 65.5% | 63.2% | 61.5% | 84.5% | 88.6% | 68.8% | 62.6% | 107% | 91% |  |
| COc1ccc(OC)c2c1CCC1(C2)NC(=O)NC1=O (stereo unspecified) | 102% | 102% | 97.8% | 101% | 101% | 102% | 110% | 126% | 102% | 109% |  | 95.9% | 103% |  | 107% | 106% |  | 85.6 |
| O=C(/C=C/c1cccc(Nc2ccnc3cc(Cl)ccc23)c1)c1ccc(Cl)cc1 | -9.97% (active) | -9.58% (active) | 45.1% | 60.4% | 45.6% | 76.7% | 40.7% | 56.8% | 38.1% | 39.8% | 54.3% | 56.9% | 24.7% | 27.6% | 14.2% | 71.4% | 62.6% |  |
| Cc1[nH]ccc2cc3nc4ccccc4c3cc12 | 3.33% (active) | 15.9% | 20.6% | 42% | 38.4% | 34.7% | 23.6% | 41.6% | 24.9% | 27.7% |  | 33.9% | 22.1% | 7.1% (active) | 22% | 33.7% | 29% | 55.3 |
| COc1cc(C2CC(C3C(=O)N(C)C(=O)N(C)C3=O)=NN2c2cc(Cl)cc(Cl)c2)cc(OC)c1OC (stereo unspecified) | 94.5% | 85.7% | 96.7% | 108% | 96% | 95.6% | 102% | 97.2% | 87.2% | 79.4% | 99.2% | 98% | 94.7% | 90.4% | 87.3% | 87.7% | 91.8% |  |
| Clc1ccc2[nH]cc(-c3cncn3CCc3ccccc3)c2c1 | 41% | 22.6% | 32.9% | 74.7% | 14.2% | 41.1% | 69.3% | 55.4% | 51.1% | 13.2% |  | 50.9% | 72.8% | 53.2% | 44.1% | 89.2% | 72.9% | 51.3 |

From PubChem BioAssay (NCI)
